Bioassay records (PubChem)
SENP6 block = SENP6 protease inhibitors, primary screen, biochemical, luminescence, uHTS. Sentrin-specific protease 6 (Homo sapiens), Q9GZR1. Recombinant SENP6 catalytic domain, aminoluciferin luminescence. inhibition, % at 10 µM. 330,000 tested, 1.8% active. AID 2599, 2010;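 active means inhibition above about 50% at the single tested dose, limit read from the data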;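 further: plate controls were DMSO wells with enzyme for no effect and DMSO wells lacking enzyme for full effect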
SENP8 block-1 = human SENP8 protease inhibitors, primary screen, biochemical, fluorescence, Nedd8 protein substrate, uHTS | inhibition, % at 20 µM | recombinant SENP8 | 360,000 tested, 0.64% active | Sentrin-specific protease 8 (Homo sapiens), Q96LD8 | AID 602440, 2012; in the data active means inhibition mostly above about 40%, no sharp cut-off; inactive means mostly below about 27%
Target sequence (Q96LD8 whole entry, looked up): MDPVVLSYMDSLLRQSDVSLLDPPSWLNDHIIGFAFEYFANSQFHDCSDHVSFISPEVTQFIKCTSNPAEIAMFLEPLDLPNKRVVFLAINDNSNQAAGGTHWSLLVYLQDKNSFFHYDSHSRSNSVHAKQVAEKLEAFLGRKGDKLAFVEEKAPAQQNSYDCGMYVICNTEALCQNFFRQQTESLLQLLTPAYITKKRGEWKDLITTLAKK
HSP90 inh = HSP90 inhibitors, primary screen, cell lysate, luminescence. Heat shock protein HSP 90 (rabbit reticulocyte lysate; luciferase refolding). 290,000 tested, 0.91% active. Rabbit reticulocyte lysate, luciferase refolding luminescence, 3 h. AID 1789, 2009. inhibition, % at 5.6 µM;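 active means inhibition above the screen-wide mean plus 3 SD, computed separately per campaign, cut at about 16% in these data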;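 further: 0% = DMSO wells and 100% = 60 µM geldanamycin wells; inhibitors lower the luminescence because luciferase stays unfolded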
SENP8 block-2 = SENP8 protease inhibitors, primary screen, biochemical, luminescence; purified SENP8, Z-RLRGG-aminoluciferin cleavage; inhibition, % at 10 µM; 330,000 tested, 1.2% active; AID 2540, 2010; in the data active means inhibition above about 50%
SENP7 block = SENP7 protease inhibitors, primary screen, biochemical, luminescence, uHTS. Sentrin-specific protease 7 (Homo sapiens), Q9BQF6. recombinant SENP7, Z-RLRGG-aminoluciferin luminescence, 40 min. AID 434973, 2010. inhibition, % at 5 µM. 330,000 tested, 1.5% active;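 active means inhibition above about 50% at the single test dose, limit read from the data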;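 further: plate controls were DMSO with enzyme for no effect and no enzyme buffer wells for full effect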
SENP8 conf = SENP8 protease inhibitors, retest, confirmation, biochemical, luminescence, single concentration | shares compounds with SENP7 block | Recombinant SENP8, Z-RLRGG-aminoluciferin luminescence, 60 min | inhibition, % at 12.5 µM | 6,200 tested, 40% active | AID 488912, 2010;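 active means mean inhibition across replicates above about 50%, limit read from the data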
SENP6 confirm = SENP6 protease inhibitors, confirmation, biochemical, luminescence, single concentration. shares compounds with SENP7 block. recombinant SENP6, Z-RLRGG-aminoluciferin luminescence. inhibition, % at 12.5 µM. 6,200 tested, 58% active
SENP7 confirm = SENP7 protease inhibitors, retest, confirmation, biochemical, luminescence, single concentration; shares compounds with SENP7 block; recombinant SENP7, Z-RLRGG-aminoluciferin luminescence, 40 min; inhibition, % at 12.5 µM; 6,200 tested, 69% active
Casp3 select = caspase-3 protease inhibitors, confirmation, selectivity assay for SENP inhibitor project, biochemical, single concentration. shares compounds with SENP7 block. purified caspase-3, Z-DEVD-aminoluciferin luminescence, 60 min. inhibition, % at 12.5 µM. 6,200 tested, 60% active. AID 488918, 2010;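 active means mean inhibition above about 50%, limit read from the data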;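 further: plate controls were enzyme with DMSO for no effect and wells without caspase-3 for full effect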
Target sequence (P42574 28-227 limits assumed): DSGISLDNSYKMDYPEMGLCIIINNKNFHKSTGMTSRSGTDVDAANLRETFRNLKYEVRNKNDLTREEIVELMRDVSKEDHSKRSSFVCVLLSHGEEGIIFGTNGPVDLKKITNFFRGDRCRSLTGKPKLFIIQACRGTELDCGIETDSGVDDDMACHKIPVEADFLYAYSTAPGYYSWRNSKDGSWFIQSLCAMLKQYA
Luc interf = luminescence interference (SENP counter-screen); shares compounds with SENP7 block; Pre-incubated SENP8/Z-RLRGG-aminoluciferin, luciferase luminescence interference; inhibition, % at 12.5 µM; 6,200 tested, 39% active;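 active means mean inhibition above about 50% when retested at one dose, limit read from the data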;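 further: plate controls were DMSO wells with completed reaction for no effect and substrate without enzyme for full effect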
* = called active by the depositor. The list is not random: actives were taken first. Their share in the collection is about 2.7%.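 How the source made its calls, unless noted: active means mean inhibition above about 50% in the one-dose retest (limit read from the data); inactive means the rest.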

Screening c1ccc(N=Nc2ccc3cccccc2-3)cc1 returned SENP6 block 54*, SENP8 block-1 24, SENP8 block-2 45, SENP7 block 68*, SENP8 conf 56*, SENP6 confirm 68*, SENP7 confirm 86*, Casp3 select 34 and Luc interf 49.
COc1ccc(/C=N/Nc2nncc3ccccc23)cc1 was read as SENP6 block 99*, SENP8 block-1 -2, HSP90 inh 1, SENP8 block-2 97*, SENP7 block 97*, SENP8 conf 97*, SENP6 confirm 100*, SENP7 confirm 104*, Casp3 select 99* and Luc interf 99*.
O=C(CN1CCN(c2ccc(O)cc2)CC1)Nc1cc([N+](=O)[O-])ccc1Cl was read as SENP6 block 2, SENP8 block-1 21, HSP90 inh 2, SENP8 block-2 -2 and SENP7 block 0.
Screening COc1ccc(CN(C)CC(O)COC(c2ccccc2)c2ccccc2)c(OC)c1OC (configuration not stated) returned SENP6 block -13, SENP8 block-1 24, HSP90 inh -1, SENP8 block-2 -1 and SENP7 block 4.
Screening COc1ccc(CCNC(=O)COC(=O)c2ccc(C)s2)cc1 returned SENP6 block 0, SENP8 block-1 2, SENP8 block-2 -10 and SENP7 block -5.
Screening Cc1cccc(C)c1NC(=S)N(CCN(C)C)C(C)c1cccnc1 (configuration not stated) returned SENP6 block -8, SENP8 block-1 16, HSP90 inh -1, SENP8 block-2 -3 and SENP7 block 0.
Screening C/C(=N\Nc1ccc([N+](=O)[O-])cc1)c1ccc(-n2nncc2C)cc1 returned SENP6 block -2, SENP8 block-1 -190, HSP90 inh -2, SENP8 block-2 -5 and SENP7 block -10.
For CC(=O)N1CCn2c3c(c(=O)c4cc(C)ccc42)CCC31 (configuration not stated) the results were SENP6 block 55*, SENP8 block-1 -103, HSP90 inh -3, SENP8 block-2 43, SENP7 block 28, SENP8 conf 14, SENP6 confirm 24, SENP7 confirm 5, Casp3 select 2 and Luc interf -1.
`Cc1cc(=O)[nH]c(N/N=C/c2c(C)nn(-c3ccccc3)c2C)n1` gave SENP6 block -14, SENP8 block-1 -12, HSP90 inh 0, SENP8 block-2 5 and SENP7 block -3.
`Cc1c(/C=C/C(=O)c2cccs2)cnn1C` gave SENP6 block -20, SENP8 block-1 -77, HSP90 inh -1, SENP8 block-2 -14 and SENP7 block -5.
C(#Cc1ccc2c(c1)COc1c3ccccc3nn1-2)c1ccccc1 was read as SENP6 block 76*, SENP8 block-1 -84, SENP8 block-2 74*, SENP7 block 61*, SENP8 conf 26, SENP6 confirm 31, SENP7 confirm 57*, Casp3 select 41 and Luc interf 49.
For O=C(COc1ccccc1[N+](=O)[O-])Nc1ccc2c(c1)CCC2 the results were SENP6 block -15, SENP8 block-1 26, SENP8 block-2 -9 and SENP7 block -6.
Screening O=C(O)C(Cc1ccccc1)N1Cc2ccccc2C1=O (configuration not stated) returned SENP6 block -6, SENP8 block-1 19, HSP90 inh 2, SENP8 block-2 -2 and SENP7 block -6.
Cn1nc([N+](=O)[O-])nc1N1CCOCC1 was read as SENP6 block 5, SENP8 block-1 -1, HSP90 inh -1, SENP8 block-2 61*, SENP7 block 10, SENP8 conf -13, SENP6 confirm 5, SENP7 confirm -3, Casp3 select -4 and Luc interf -3.
`COc1ccc(/C=C2\SC(=S)N(CCCC(=O)N3CCOCC3)C2=O)cc1` gave SENP6 block 82*, SENP8 block-1 16, HSP90 inh 5, SENP8 block-2 69*, SENP7 block 72*, SENP8 conf 83*, SENP6 confirm 76*, SENP7 confirm 91*, Casp3 select 63* and Luc interf 60*.
O=C(CSc1nnc(NC(=O)c2ccccc2)s1)NCc1ccco1 was read as SENP6 block 22, SENP8 block-1 -2, HSP90 inh 2, SENP8 block-2 15 and SENP7 block 36.
`O=C(Nc1cccnc1)c1cc(-c2ccc(Cl)cc2)on1` gave SENP6 block 60*, SENP8 block-1 28, HSP90 inh -3, SENP8 block-2 29, SENP7 block 86*, SENP8 conf 29, SENP6 confirm 31, SENP7 confirm 67*, Casp3 select 56* and Luc interf 24.
Screening CC(=O)NC1Sc2ccccc2N=C1c1ccccc1 (configuration not stated) returned SENP6 block 89*, SENP8 block-1 -70, HSP90 inh 1, SENP8 block-2 84*, SENP7 block 85*, SENP8 conf -2, SENP6 confirm 69*, SENP7 confirm 97*, Casp3 select 66* and Luc interf 31.
Screening Cc1[nH]c2ccccc2c1C(c1ccccn1)c1c(C)[nH]c2ccccc12 returned SENP6 block 0, SENP8 block-1 -70, HSP90 inh -1, SENP8 block-2 3 and SENP7 block 10.
Screening c1ccc(-c2ccccn2)nc1 returned SENP6 block 7, SENP8 block-1 2, HSP90 inh 6, SENP8 block-2 2 and SENP7 block -2.
